Tb PYK inh: blocks Trypanosoma brucei pyruvate kinase; TbPYK enzyme, Kinase-Glo Plus ATP luminescence, 45 min; Potency, µM (top dose mostly 76.8 µM), inactives show at the highest dose activity, negative = inhibition, usual class: inhibitors; hit rate 0.12% among 410,000; AID 624173; Q57TT1; note: % is set by controls: 0 for no effect and ±100 for the full control effect; nearly all actives have a fitted effect of over 50% in size
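Quantitative HTS: titrated library compounds versus trypanosomal pyruvate kinase in TEA buffer (pH 7.2) containing KCl, MgCl2, BSA and Tween-20. Reactions were initiated with ADP, 130 uM final. Kinase-Glo Plus luminescence was read after 45 min at RT.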
LmPK inh: blocks Leishmania mexicana pyruvate kinase activity. hit rate 0.37% among 290,000. Q27686. AID 1721. purified LmPK, Kinase-Glo ATP luminescence, 1 h. Potency, µM (titrated, usually from 57.5 µM), for the others: at the top dose activity change, negative = inhibition, usual class: inhibitors; note: % is set by controls: 0 for no effect and ±100 for the full control effect
Target sequence (Q27686 whole entry, looked up): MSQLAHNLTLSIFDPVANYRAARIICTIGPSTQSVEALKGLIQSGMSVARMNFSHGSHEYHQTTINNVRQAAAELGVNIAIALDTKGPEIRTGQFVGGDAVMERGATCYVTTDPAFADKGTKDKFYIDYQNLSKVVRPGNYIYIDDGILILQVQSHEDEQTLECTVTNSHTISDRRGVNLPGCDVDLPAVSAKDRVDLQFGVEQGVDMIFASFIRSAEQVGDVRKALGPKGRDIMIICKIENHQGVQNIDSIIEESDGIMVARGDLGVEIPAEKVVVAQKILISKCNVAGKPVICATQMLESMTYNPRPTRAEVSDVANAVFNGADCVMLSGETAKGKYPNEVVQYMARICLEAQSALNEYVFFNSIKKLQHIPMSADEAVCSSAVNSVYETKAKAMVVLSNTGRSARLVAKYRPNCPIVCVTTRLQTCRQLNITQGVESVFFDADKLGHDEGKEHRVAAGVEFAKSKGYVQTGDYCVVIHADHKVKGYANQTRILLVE
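Screened at intermediate enzyme activity to detect both inhibitors and activators: LmPK at 0.1 nM, with a 0.5 nM enzyme column as activation reference. PEP 0.5 mM, ADP 0.1 mM; ATP detected by luminescence after 1 h.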
SARS PLpro yeast: SARS-CoV PLP inhibition in yeast; hit rate 0.19% among 330,000; Potency, µM (series often up to 32.9 µM), for inactives: top-dose activity, positive = growth rescue, hits mostly activators; S. cerevisiae expressing SARS-CoV PLpro, growth rescue; AID 485353; calls by dose curve; note: 0% is about no effect; nearly all actives have a fitted effect of over 55% in size
NS1 function inh: blocks influenza NS1 protein function | hit rate 0.4% among 270,000 | Potency, µM (titrated, usually from 46.1 µM), for the others: at the highest dose activity, positive = more growth; calls by dose curve; note: actives are rising curves; nearly all actives have a fitted effect of over 50% in size
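Read-out: OD600 growth recovery of NS1-expressing budding yeast. Cells grown overnight at 30C in -URA glucose medium, washed, resuspended and diluted 1:100 in 2% galactose assay medium, pH 6.0. Same strain lacking NS1 served as positive control.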
RE007 growth inh: less growth of the S. pombe RE007 Vpr strain | S. pombe RE007 Vpr strain, BacTiter-Glo ATP luminescence, 24 h | Potency, µM (titrated, usually from 92.2 µM), for inactives: at the highest dose activity change, negative = less growth, most hits filed as inhibitors | hit rate 0.21% among 360,000; active = well fitted falling curve with a large enough effect; inconclusive = small, poorly fitted or top-dose-only effect; inactive = no such curve, though single readings can be large or run the other way; note: % is set by controls: 0 for no effect and ±100 for the full control effect; nearly all actives have a fitted effect of over 50% in size
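Fission yeast strain RE007, carrying one chromosomally integrated HIV-1 vpr copy, was seeded at OD 0.01 in PMG+AL medium with 23 nL pinned compound. After 24 h at 30 °C and 99% humidity, viability was read by BacTiter-Glo luminescence.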
Sm TGR inh: inhibitors of Schistosoma mansoni thioredoxin glutathione reductase; Q962Y6; purified TGR, DTNB reduction, TNB absorbance 405 nm; Potency, µM (highest dose often 114 µM), without a hit: top-dose activity change, negative = inhibition, actives largely listed as inhibitors; hit rate 3% among 360,000; AID 485364; note: % is set by controls: 0 for no effect and ±100 for the full control effect; nearly all actives have a fitted effect of over 60% in size
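TGR 20 nM + NADPH 100 uM (dispensed conc.), cpd preinc 15 min RT; start with NADPH (500 uM addition) then DTNB (15 mM addition). Kinetic TNB absorbance, 405 nm filter. Four-parameter Hill fit across titration.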
* marks the source's active call; other numbers are inactive results; ? = inconclusive; · = no result given; ! = not active in a repeat; [ ] = another dose, or the depositor's remark. Hits are enriched below; roughly 3.3% of the tested compounds scored in any of these assays. Unless noted, calls come from the whole dose curve; as a rule, active = well fitted curve in the direction sought with a large enough effect; inconclusive = small, poorly fitted or top-dose-only effect, or another doubt; inactive = no such curve, though single readings can be large; an effect the other way counts as inactive or inconclusive. Potency is the fitted concentration of half-maximal effect.

SMILES | Tb PYK inh | LmPK inh | SARS PLpro yeast | NS1 function inh | RE007 growth inh | Sm TGR inh
Cc1ccc(N2C(=O)C(Cl)=C(NCCO)C2=O)c(C)c1 | -11% | 2% | 8% | 3% | -2% | 8.9µM*
CN1C[C@H](C(=O)N[C@]2(C)O[C@@]3(O)[C@@H]4CCCN4C(=O)[C@H](Cc4ccccc4)N3C2=O)C=C2c3cccc4[nH]cc(c34)C[C@H]21 | -9% | · | · | · | · | ·
CC#CCc1cc2ccccc2c(=O)o1 | -3% | 0% | 10% | 5% | 12% | 4µM*
O=C(O)c1ccc(NC(=S)NC(=O)c2ccc(-c3ccc(Br)cc3)o2)cc1 | -11% | 2% | -3% | 7% | -5% | 32µM*
N#CC(=C(\N)Sc1ccccc1N)/C(C#N)=C(/N)Sc1ccccc1N | · | · | · | 0% | · | ·
CC(=O)Nc1ccc(C)cc1-c1nc2ccccc2n(CC(=O)c2ccc(C)c(C)c2)c1=O | 0% | · | · | · | · | -5%
CCOc1ccccc1N(C)C(=O)c1c2c(nc3ccccc13)C(=O)N(C1CCCCC1)C2 | -6% | · | · | · | · | -8%
C/C=C\C=C\C(=O)N1CC2(CC(c3cccc(NC(=O)CC(c4ccccc4)c4ccccc4)c3)=NO2)C[C@H]1C(N)=O (stereo partly drawn) | -16% | 3% | 2% | 15% | 0% | 7.1µM*
COc1ccccc1C(CNC(=O)c1ccco1)N1CCCC1 (stereo not drawn) | 0% | · | -2% | · | -4% | -18%
Cc1ccc(N2CC(C)Cn3c2nc2c3c(=O)n(CC(=O)O)c(=O)n2C)cc1 (stereo not drawn) | 4% | · | · | · | · | -1%
Cc1ccc(S(=O)(=O)SCCCSS(=O)(=O)c2ccc(C)cc2)cc1 | 4µM* | · | · | · | ? | ·
O=C(COc1ccccc1F)N1N=C(c2cccs2)CC1c1ccco1 (stereo not drawn) | -4% | · | -3% | · | 13% | 25µM*
O=C(O)/C(=C\c1ccccc1)Cc1ccccc1 | · | · | · | 0% | · | ·
O=C(CSc1ccc(-c2ccccn2)nn1)NCc1ccc(Cl)cc1 | 5% | -12% | 22% | · | -19% | 6%
CC1(c2nnc(Cc3ccccc3)o2)CC(c2ccccc2[N+](=O)[O-])=NO1 (stereo not drawn) | -16% | · | 0% | · | 19% | 3.2µM*
CCOC(=O)c1cnc2c(F)ccc(F)c2c1Sc1ccccc1 | -3% | 2% | 0% | -5% | 3% | 16µM*
O=C(O)c1cc(/C=C/c2ccc(N3CCOCC3)c([N+](=O)[O-])c2)nc2ccccc12 | -5% | ? | 0% | ? | -12% | -3%
Cc1cc(Sc2nc(N)ncc2[N+](=O)[O-])ncn1 | 11% | 0% | -3% | · | 7% | 2.2µM*
CCc1ccc(-n2c(=O)c3ccc(C(=O)NCCc4ccccc4)cc3n(Cc3ccccc3C#N)c2=O)cc1 | 8% | · | · | · | · | 16%
CN(C)c1c([N+](=O)[O-])cc(N2C(=O)C=CC2=O)cc1[N+](=O)[O-] | 7.9µM* | · | · | · | 27% | ·
Cc1nn(CCc2n[nH]c(=S)n2-c2cccc(Cl)c2)c(C)c1[N+](=O)[O-] | ? | 8.9µM* | 4% | -2% | -1% | -3%
O=C(O)c1ccc(CN2C(=O)c3cccc4c([N+](=O)[O-])ccc(c34)C2=O)cc1 | 3% | 0% | 0% | 1% | 6% | 18µM*
N=C1S/C(=C\c2ccco2)C(=O)N1c1nccs1 | -6% | -4% | -10% | · | -10% | 22µM*
Nc1c(Br)cc2oc(-c3ccccc3)nc2c1Br | 0% | -4% | 15% | 5% | 11% | -3%
O=c1c2ccccc2sc2nc(C3CCCCC3)n(Cc3ccco3)c(=O)c12 | -4% | -9% | -4% | -45% | 2% | 10µM*
SMILES | Tb PYK inh | LmPK inh | SARS PLpro yeast | NS1 function inh | RE007 growth inh | Sm TGR inh
COC(=O)C1=C(C(=O)OC)[C@@H]2N(C)c3ccccc3[C@@]23C[C@@H](CO)N(C(=O)c2ccco2)C3=N1 | · | 4%[11.5 µM] | · | · | · | ·
COc1ccccc1-c1nc(-c2ccc(C)nc2OC)no1 | -3% | -6% | -7% | 3% | -3% | 0%
O=[N+]([O-])c1cc(C(F)(F)F)ccc1Sc1nccn1Cc1ccccc1 | 4% | -1% | -18% | 6% | 1% | -9%
Cc1ncc(COP(=O)(O)O)c(C)c1O | · | · | · | -3% | · | ·
Cc1c(Cl)cc(C(C)(C)C)c(O)c1Cc1c(C)c(Cl)cc(C(C)(C)C)c1O | · | · | · | -19% | · | ·
COc1ccc(CN2CCN(Cc3ccc4cc(F)ccc4n3)CC2CCO)c(C)c1C (stereo not drawn) | 0% | 1% | ? | 18% | -4% | 22µM*
O=C(O)c1cccc(N/N=C/c2cccc3ccccc23)c1 | -9% | 4% | 1% | 7% | 2% | 0%
NS(=O)(=O)c1ccc(NC(=O)Nc2ccccc2F)cc1 | · | · | · | 0% | · | ·
Cc1ccc(-n2sc3ccccc3c2=O)cc1 | 7.9µM* | 20µM* | -86% | -40% | 6.3µM* | ?
COCCn1nnnc1CN(CCCN1CCOCC1)Cc1cc2c(C)ccc(C)c2[nH]c1=O | -2% | 1% | -3% | 1% | -10% | 13µM*
Cc1ccc(CNC(=O)c2cc3c(=O)n(C)c4ccccc4c3n2C)cc1 | -4% | 8% | 1% | 13% | 1% | 9%
S=c1[nH]nc(-c2cccnc2)n1Cc1ccccc1 | ? | ? | 5% | 1%[9.22 µM] | -1% | 5%
O=C(Nc1ccc2c(c1)nc1n2CCSC1)c1ccco1 | -5% | -28% | -19% | ? | -6% | 14µM*
Cn1c(=O)c(C(=O)CN2CCN(Cc3ccc4c(c3)OCO4)CC2)c(N)n(Cc2ccccc2)c1=O | 3% | 5% | -2% | 1% | 5% | 1%
Cc1cc(O)c(C(c2ccccc2Cl)N2CCCCC2)c(=O)n1Cc1ccco1 (stereo not drawn) | 0% | · | · | · | · | 4.5µM*
CCC(C)(C)n1nnnc1C(c1ccc(N(C)C)cc1)N1CCN(C2CCCCC2)CC1 (stereo not drawn) | -19% | 1% | 2% | ? | -1% | 22µM*
Cc1ccsc1-c1n[nH]c(=S)n1C1CCCCC1 | 3.2µM* | 8.9µM* | 24% | 4% | 2% | -2%
COc1cccc(NS(=O)(=O)c2cc3c(cc2C)N(C(C)=O)CCO3)c1 | -6% | -6% | 10% | -4% | -2% | 8%
c1ccc(CNc2c3c(nc4ncnn24)CCCC3)nc1 | 3% | -2% | -1% | -2% | 0% | -25%
COC(=O)c1[nH]c(C)c(/C(O)=C2\C(=O)C(=O)N(CCN(C)C)C2c2ccco2)c1C (stereo not drawn) | -4% | 3% | 11% | -7% | -20% | ?
Cc1cc(-c2ccccc2)nc2cc(C(=O)NCc3ccco3)nn12 | -11% | 20% | 2% | -3% | 12% | 32µM*
CC(C)CCNC(=O)c1cccc(-n2cnc3cccnc32)c1 | -3%[15.4 µM] | · | · | · | · | -11%
CCC(C)Sc1c(C(C)C)cnc2c1c(=O)n(C)c(=O)n2C (stereo not drawn) | ? | · | · | · | · | -8%
CCCn1c(=O)c(C(=O)Nc2ccccc2C)c(O)c2ccccc21 | -6% | 46% | -8% | -12% | 3% | 45µM*

Bioassay records deposited in PubChem by National Center for Advancing Translational Sciences (NCATS).
